# Test results published in the supplement of paper PMC12024424.
# Counter-ions that a name gives are not always drawn.
# System: Staphylococcus aureus Sa2 (MRSA, cystic fibrosis isolate)
# Test: growth reduction vs untreated control (viable cell count); higher = stronger antibacterial activity; extreme values may be limits of the assay
# Conditions: 0.1 mM; 24 h
# Protocol: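 Single-dose screen of the MedChem Express Drug Repurposing Library (0.1 mM, 1% DMSO) against planktonic MRSA S. aureus Sa2 (CF isolate) in TSB in 96-well plates, 37 °C aerobic, 24 h. Assays were run in triplicate and repeated twice.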
row,SMILES,growth reduction [%]
1,O=[N+]([O-])c1ccc(O)c2ncccc12 [Nitroxoline],100
2,CC1=C(/C=C/C(C)=C/C=C/C(C)=C/C(=O)Nc2ccc(O)cc2)C(C)(C)CCC1 [Fenretinide],100
3,Clc1ccc(COC(Cn2ccnc2)c2ccc(Cl)cc2Cl)c(Cl)c1 (stereo not given) [Miconazole (nitrate)],100
4,CC(C)c1cc(Oc2c(Br)cc(NC(=O)CC(=O)O)cc2Br)ccc1O [Eprotirome],100
5,CCCSc1nc(N[C@@H]2C[C@H]2c2ccc(F)c(F)c2)c2nnn([C@@H]3C[C@H](OCCO)[C@@H](O)[C@H]3O)c2n1 [Ticagrelor],98
6,CCCCCNC(=N)N/N=C/c1c[nH]c2ccc(OC)cc12 [Tegaserod (maleate)],100
7,C=CC(=O)Nc1cc(Nc2nccc(-c3cn(C)c4ccccc34)n2)c(OC)cc1N(C)CCN(C)C [Osimertinib (dimesylate)],100
8,COc1cc(NS(C)(=O)=O)ccc1Nc1c2ccccc2nc2ccccc12 [Amsacrine (hydrochloride)],100
9,COCCNCc1ccc(-c2cc3nccc(Oc4ccc(NC(=O)C5(C(=O)Nc6ccc(F)cc6)CC5)cc4F)c3s2)nc1 [Sitravatinib],100
10,COc1cc2c(cc1Cc1cccc(Cl)c1F)c(=O)c(C(=O)O)cn2[C@H](CO)C(C)C [Elvitegravir],100
11,CCCCc1oc2ccccc2c1C(=O)c1cc(I)c(OCCN(CC)CC)c(I)c1 [Amiodarone (hydrochloride)],98
12,Cc1ccc(C#Cc2ccc(S(=O)(=O)N[C@H](Cc3c[nH]c4ccccc34)C(=O)O)s2)cc1,100
13,COc1cc2/c(=N/c3ccc(Br)cc3F)nc[nH]c2cc1OCC1CCN(C)CC1 [Vandetanib],100
14,O=C1Nc2ccc(Cl)cc2[C@@](C#CC2CC2)(C(F)(F)F)O1 [Efavirenz],98
15,O=C(O)Cc1cc(I)c(Oc2ccc(O)c(I)c2)c(I)c1 [Tiratricol],100
16,CN1CCN(c2ccc3nc(-c4c(N)c5c(F)cccc5[nH]c4=O)[nH]c3c2)CC1 [Dovitinib (lactate)],99
17,C[C@H]1O[C@@H](n2cc(F)c(=O)[nH]c2=O)[C@H](O)[C@@H]1O [Doxifluridine],100
18,CC(=O)O[C@]1(C(C)=O)CC[C@H]2[C@@H]3C=C(C)C4=CC(=O)CC[C@]4(C)[C@H]3CC[C@@]21C [Megestrol acetate],91
19,CSc1ccc(OCc2ncc([N+](=O)[O-])n2C)cc1 [Fexinidazole],93
20,Cc1ccc(NC(=O)c2ccc(CN3CCN(C)CC3)cc2)cc1Nc1nc(-c2cccnc2)cs1 [Masitinib (mesylate)],100

row,SMILES,growth reduction [%]
1,OC(c1cc(C(F)(F)F)nc2c(C(F)(F)F)cccc12)C1CCCCN1 (stereo not given) [Mefloquine (hydrochloride)],100
2,Cc1cc(OCCCS(C)(=O)=O)cc(C)c1-c1cccc(COc2ccc3c(c2)OC[C@H]3CC(=O)O)c1 [Fasiglifam],100
3,O/N=c1\cc(-c2cc3sccc3cn2)oc2ccc(CCCN3CCOCC3)cc12 [Foliglurax (monohydrochloride)],100
4,C=C[C@@H]1C[C@]1(NC(=O)[C@@H]1C[C@@H]2CN1C(=O)[C@H](C(C)(C)C)NC(=O)O[C@@H]1C[C@H]1CCCCCc1nc3ccc(OC)cc3nc1O2)C(=O)NS(=O)(=O)C1CC1 [Grazoprevir hydrate],100
5,Cc1c(C)c2c(c(C)c1O)CCC(C)(COc1ccc(CC3SC(=O)NC3=O)cc1)O2 (stereo not given) [Troglitazone],100
6,CCCCCCCCCCCC1=C(O)C(=O)C=C(O)C1=O [Embelin],100
7,CC(=O)Oc1cc(C)c(OC(C)=O)c2ccccc12 [Vitamin K4],97
8,COc1ccc(C(=O)NC2(C(=O)O)Cc3ccccc3C2)cc1OCCc1cccc(C)c1,96
9,Cc1cc(CC(C)CC(C)(C)C)n(O)c(=O)c1 (stereo not given) [Piroctone olamine],100
10,NC1=NCC2c3ccccc3Cc3ccccc3N12 (stereo not given) [Epinastine],100
11,CCC(c1ccccc1)c1c(O)c2ccccc2oc1=O (stereo not given) [Phenprocoumon],95
12,CNCCC(Oc1ccc(C(F)(F)F)cc1)c1ccccc1 (stereo not given) [Fluoxetine (hydrochloride)],100
13,C[C@H](Nc1cc(-c2cnn(C)c2)cc(Nc2cnccn2)n1)c1ccc(F)cc1 [Ilginatinib],94
14,CCN(C/C=C\c1ccc(C2CCCCC2)c(Cl)c1)C1CCCCC1,99
15,OC1(c2ccc(Cl)c(C(F)(F)F)c2)CCN(CCCC(c2ccc(F)cc2)c2ccc(F)cc2)CC1 [Penfluridol],100
16,CC/C(=C(\c1ccccc1)c1ccc(OCCN(C)C)cc1)c1ccccc1 [Tamoxifen (Citrate)],100
17,Clc1ccc(CO/N=C(\Cn2ccnc2)c2ccc(Cl)cc2Cl)c(Cl)c1 [Oxiconazole nitrate],100
18,Cc1nc2c([nH]1)-c1ccccc1N(C(=O)c1ccc(NC(=O)c3ccccc3-c3ccccc3)cc1)CC2 [Conivaptan (hydrochloride)],100
19,CC1CS(=O)(=O)CCN1/N=C/c1ccc([N+](=O)[O-])o1 (stereo not given) [Nifurtimox],100
20,Cc1ccc(-c2c(C(=O)CCl)n(CCCO)c3ncnc(N)c23)cc1,100
